Data reported in PubChem BioAssay AID2540 (Sanford-Burnham Center for Chemical Genomics, 2010).
Out of some 330,000 compounds screened, about 4,100 (1.2%) were called active. For the sample, actives were picked, then their nearest neighbours and some compounds at random. A number with no mark means an inactive call. Rule as the data show it: active = inhibition above about 50%; inactive = the rest.

Molecular target: Sentrin-specific protease 8 (Homo sapiens) (UniProt Q96LD8)
Assay: blockers of human SENP8 peptidase activity – biochemical, luminescence, primary screen (AID 2540)
Conditions: purified SENP8, Z-RLRGG-aminoluciferin cleavage, at 10 µM, hits give high values

Chain of Sentrin-specific protease 8 (Homo sapiens) (Q96LD8 whole entry, looked up): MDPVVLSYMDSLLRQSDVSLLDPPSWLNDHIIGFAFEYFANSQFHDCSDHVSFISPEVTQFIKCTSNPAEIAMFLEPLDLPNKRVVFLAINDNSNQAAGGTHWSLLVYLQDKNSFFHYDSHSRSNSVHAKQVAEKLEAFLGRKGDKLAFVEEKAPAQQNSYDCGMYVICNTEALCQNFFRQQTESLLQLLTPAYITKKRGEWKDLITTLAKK

SMILES | inhibition
CN1CCN(c2cc(N3CCNCC3)ccc2[N+](=O)[O-])CC1 | 2.96%
CN(C)P(=S)(Nc1ccccc1)C(Cl)(Cl)Cl (stereo not given) | -7.38%
CCOC(=O)c1c(N)n(Cc2ccccc2)c2nc3ccccc3nc12 | 9.31%
CCOC(=O)c1c(N)n(CCN2CCOCC2)c2nc3ccccc3nc12 | 2.3%
COc1cc(Cn2c(N)c(C(=O)NCc3ccco3)c3nc4ccccc4nc32)cc(OC)c1OC | 90.9% (active)
CCOc1ccc(CN(CCCl)CCCl)cc1C(=O)OC | -7.06%
Cc1nc2ccc(N3CCN(C)CC3)cc2nc1C | -5.08%
COc1cccc(-c2nc3ccc(N4CCN(C)CC4)cc3[nH]2)c1 | 57.4% (active)
COc1ccccc1CN1CCN(C(=O)Cc2ccccc2)CC1 | -9.12%
CC(=O)c1ccc(OC(NC(=O)Cc2ccccc2)C(Cl)(Cl)Cl)cc1 (stereo not given) | -0.124%
